Assay outcomes as filed in PubChem.
Pf growth 96h: P. falciparum growth inhibition at 96 hour, primary screen for plastid delayed-death inhibitors. P. falciparum luciferase reporter growth, 96 h. Potency, µM (highest dose often 28.7 µM), usual class: inhibitors. hit rate 6.9% among 320,000. AID 504834
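Infected RBCs, 2% Hct / 0.05% parasitemia final; luciferase-reporter P. falciparum; cpd 96 h, 37 C, 5% CO2; luciferase detection reagent; luminescence.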
LmPK inh: inhibitors of Leishmania mexicana pyruvate kinase; Q27686; purified LmPK, Kinase-Glo ATP luminescence, 1 h; Potency, µM (highest dose often 57.5 µM), most hits filed as inhibitors; hit rate 0.37% among 290,000; AID 1721
Target sequence (Q27686 whole entry, looked up): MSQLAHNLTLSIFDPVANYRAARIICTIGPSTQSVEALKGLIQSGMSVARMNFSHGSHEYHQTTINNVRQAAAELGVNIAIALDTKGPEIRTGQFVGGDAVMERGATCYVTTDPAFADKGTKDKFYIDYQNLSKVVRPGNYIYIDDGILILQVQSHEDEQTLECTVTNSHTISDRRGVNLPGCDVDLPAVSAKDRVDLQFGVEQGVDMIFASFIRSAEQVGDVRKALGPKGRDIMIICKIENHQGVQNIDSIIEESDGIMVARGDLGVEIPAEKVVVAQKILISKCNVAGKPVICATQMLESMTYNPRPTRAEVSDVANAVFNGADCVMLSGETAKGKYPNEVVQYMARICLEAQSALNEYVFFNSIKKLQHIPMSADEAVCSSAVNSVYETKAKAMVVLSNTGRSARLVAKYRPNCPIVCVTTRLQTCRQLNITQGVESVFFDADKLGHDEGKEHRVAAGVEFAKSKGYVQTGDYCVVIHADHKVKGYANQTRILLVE
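Purified LmPK (0.1 nM) converted ADP (0.1 mM) to ATP with PEP (0.5 mM) in imidazole buffer pH 7.2 with KCl and MgCl2, 1 h at room temperature. ATP was read by Kinase-Glo luminescence; data normalized to uninhibited and no-enzyme controls.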
Pf growth 48h: P. falciparum growth inhibition at 48 hours (one generation) | P. falciparum luciferase growth in erythrocytes, 48 h | Potency, µM (doses to about 28.7 µM), usual class: inhibitors | hit rate 5.9% among 310,000
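First compound was added to culture medium, then infected red cells at 0.1% parasitemia and 2% hematocrit (final). After incubation at 37 C under 5% CO2, luciferase detection reagent was dispensed and light output recorded.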
Cycloheximide cs: affects cycloheximide protein synthesis inhibition readout, counter-screen; max response, %; AID 2314; cell reporter, cycloheximide protein synthesis inhibition counterscreen; hit rate 12% among 300,000; in the data active means max response mostly above about 13%, no sharp cut-off; inactive means mostly below about 14%; further: read at 38.3 µM for the half of the compounds with a filed dose
Shiga inhibitor: inhibitors of Shiga toxin in Vero cells; AID 2315; Vero cells, Shiga toxin protein synthesis inhibition reporter; inhibition, % at 38.7 µM; hit rate 9.2% among 290,000; in the data active means inhibition mostly above about 28%, no sharp cut-off; inactive means mostly below about 43%
Each line names hits and unclear results; the compound was inactive in the other large screens. Most compounds without a hit are left out; they make up all but 22% or so of the library. Unless noted, the call rests on the fitted dose curve; in most records, active means well fitted inhibition curve with a large enough effect; inconclusive means small, poorly fitted or top-dose-only effect, or another doubt; inactive means no such curve, though single readings can be large or run the other way.

CSCc1c(C(=O)Nc2ccc3c(c2)OCO3)oc2ccccc12	Cycloheximide cs 19.5, Shiga inhibitor 59.7
CC(=O)Nc1nc2ccccc2n1CCN1CCOCC1	none
CC(C)c1ccc(N2C(=NC(=O)C3CC3)SC3CS(=O)(=O)CC32)cc1 (configuration not stated)	none
O=C(COc1ccc2ccccc2c1)NNC(=O)c1cnccn1	Pf growth 96h 9.3µM, Pf growth 48h 15µM
COc1ccc(C(C#N)N2N=C(C)CC2c2ccccc2)cc1OC (configuration not stated)	none
COCCNc1c2c(nc3ccccc13)CCC2	Pf growth 96h 9.28µM, Pf growth 48h inconclusive
Cc1c(Cl)cccc1NC(=O)Cc1ccc([N+](=O)[O-])cc1	Pf growth 48h inconclusive
COc1ccccc1CCNC(=O)NC1CCCCC1	Cycloheximide cs 18
Cc1cccc(C)c1OCc1cc(C(=O)NC2CCC2)no1	Pf growth 48h inconclusive, Cycloheximide cs 36.6, Shiga inhibitor 37.1
COc1ccc(-n2c(SCC(=O)C(C)(C)C)nc3c(sc(=S)n3-c3ccccc3)c2=O)c(OC)c1	Pf growth 48h 2.08µM
O=C(c1ccco1)N1CCN(c2ccc([N+](=O)[O-])c(N3CCOCC3)c2)CC1	Pf growth 96h inconclusive, Pf growth 48h inconclusive
CN(C(=O)CSc1nnc(-c2ccco2)n1C)C1CCCCC1	Pf growth 48h inconclusive (no result: LmPK inh, Cycloheximide cs, Shiga inhibitor)
COc1cc(OC)c(OC)cc1/C=C1\CCC(C2CCCC2)C1=O (configuration not stated)	none
CNS(=O)(=O)c1cc(S(=O)(=O)NC)c2cccc3c2c1NC3=O	none
CCOc1ccc(N(CC(=O)N2CCN(C(=O)CN(c3ccc(OCC)cc3)S(C)(=O)=O)CC2)S(C)(=O)=O)cc1	Pf growth 96h inconclusive, Pf growth 48h inconclusive (no result: Shiga inhibitor)
CC1(C)OC2CC(=O)OCC23C1CC(=O)C1(C)C3CC[C@@]2(C)[C@H](c3ccoc3)OC(=O)C3OC312 (some centres not stated)	none (no result: Pf growth 96h, LmPK inh, Pf growth 48h)
N#CC1=C(N)OC2=C(CCc3ccccc32)C1c1ccccc1Cl (configuration not stated)	Pf growth 96h inconclusive, Pf growth 48h inconclusive
COc1ccc(C(=O)CN2CCN(S(=O)(=O)c3cccc([N+](=O)[O-])c3)CC2)cc1	none
COc1ccccc1/C=C(/NC(=O)c1ccccc1)C(=O)NCCCn1ccnc1	none
C/C(=N/Nc1ncc(Br)cn1)c1ccc(Br)cc1	Pf growth 96h inconclusive
COc1ccc(C2C(C(C)=O)=C(C)N=c3s/c(=C\c4ccco4)c(=O)n32)c(OC)c1 (configuration not stated)	Pf growth 48h inconclusive
CCCc1nc2ccc(NC(=O)c3cccs3)cc2c(=O)n1Cc1ccc(Cl)cc1	Pf growth 48h 0.465µM
Cc1c(C(=O)N/N=C/c2ccccc2)sc(=S)n1C	Pf growth 96h 13µM
O=C(N/N=C/c1ccccc1F)c1csc2c1CCCC2	Cycloheximide cs 41.6, Shiga inhibitor 79.0
CCC(Sc1nc(-c2ccccc2)cc(=O)[nH]1)C(=O)O (configuration not stated)	none
OC1(c2ccc(Br)cc2)CCN(Cc2cccc(Br)c2)CC1	Pf growth 96h 4.65µM, Pf growth 48h inconclusive
CCCCc1ccc(NC(=S)N2CCCC2)cc1	Pf growth 96h inconclusive, Cycloheximide cs 48, Shiga inhibitor 69
Cc1cccc(-c2nc(NCCCN3CCOCC3)c3ccccc3n2)c1	Pf growth 96h 2.94µM (no result: Pf growth 48h)
CC(NC(=O)c1ccc(C#N)cc1)C1CC2CCC1C2 (configuration not stated)	none
CCCCCCOc1ccc(N2C(=O)CC(SC(=NCC)NCC)C2=O)cc1 (configuration not stated)	none
COC(=O)C1=C(N)Oc2cc(C)n(CCCn3ccnc3)c(=O)c2C1c1cccc(Cl)c1 (configuration not stated)	Pf growth 48h 5.86µM (no result: Pf growth 96h)
O=C(/C=C(\O)c1ccccc1)C(=O)NNC(=O)c1ccccc1	Cycloheximide cs 39, Shiga inhibitor 52
